Measured values reported in PubChem BioAssay (Tox21).
Activity calls are given as the source filed them. The call rests on the fitted dose curve.

Molecular target: Acetylcholinesterase (Homo sapiens) (UniProt P22303)
Assay: Acetylcholinesterase (AChE) small molecule antagonists: enzyme-based qHTS assay with human liver microsomes (AID 1347399); further: nearly all actives have a fitted effect of over 60% in size
Conditions: Potency: qHTS inhibition; outcome: qHTS inhibition; series mostly up to 115 µM; activity change, negative = inhibition: at the top concentration
Method in brief: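 Recombinant human AChE (50 mU/mL in the enzyme mix) and human liver microsomes (0.25 mg/mL final) were preincubated with compound and NADPH (0.25 mg/mL final) for 30 min at 37 C. Acetylthiocholine/DTNB was then added; thiocholine was read colorimetrically after 10 min at room temperature.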
On the % scale 0 is the no-effect control and ±100 the full control effect.

Chain of Acetylcholinesterase (Homo sapiens) (P22303 whole entry, looked up): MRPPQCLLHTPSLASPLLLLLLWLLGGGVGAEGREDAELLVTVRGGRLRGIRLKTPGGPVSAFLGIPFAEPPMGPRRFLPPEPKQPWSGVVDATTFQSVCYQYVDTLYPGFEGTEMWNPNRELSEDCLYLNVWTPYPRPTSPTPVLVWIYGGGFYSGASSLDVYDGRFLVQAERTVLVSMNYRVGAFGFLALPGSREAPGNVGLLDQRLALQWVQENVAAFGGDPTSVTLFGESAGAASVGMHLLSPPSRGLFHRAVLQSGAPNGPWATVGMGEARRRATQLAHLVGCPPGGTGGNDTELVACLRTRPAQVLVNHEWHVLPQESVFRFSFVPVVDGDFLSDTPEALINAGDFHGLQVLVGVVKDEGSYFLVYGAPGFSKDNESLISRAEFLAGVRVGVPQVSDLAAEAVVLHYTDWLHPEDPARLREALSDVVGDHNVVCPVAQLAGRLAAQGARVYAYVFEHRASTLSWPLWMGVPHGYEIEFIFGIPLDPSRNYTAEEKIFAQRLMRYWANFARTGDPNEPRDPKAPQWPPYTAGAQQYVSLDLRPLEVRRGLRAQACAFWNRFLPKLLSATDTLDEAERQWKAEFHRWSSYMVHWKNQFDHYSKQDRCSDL

Structure (SMILES)	activity change, negative = inhibition	Potency
CCCCCCCCCCCCCCC(=O)O	-1.72% (inactive)	
CCCC(=O)OCOC(=O)C1=C(C)NC(C)=C(C(=O)OC)C1c1cccc(Cl)c1Cl (stereo not given)	0% [at 53 µM] (inactive)	
OCCN(CCO)c1ccccc1	0% (inactive)	
CC(C)CCCCCOC(=O)CS	-0.12% (inactive)	
C=CC(=O)OCCCCCCOC(=O)C=C		inactive
CCCCCCCC/C=C\CCCCCCCC(=O)OC	-1.71% (inactive)	
O=Cc1ccc([N+](=O)[O-])cc1	-6.07% (inactive)	
N[C@H]1CN(c2c(F)cc3c(=O)c(C(=O)O)cn(C4C[C@H]4F)c3c2Cl)CC12CC2 (stereo not given in full)	-1.51% [at 53 µM] (inactive)	
O=S(c1cc(Cl)cc(Cl)c1O)c1cc(Cl)cc(Cl)c1O	1.41% [at 53 µM] (inactive)	
COc1ccc(CCC(C)=O)cc1		inactive
CCC(CC)C(=O)O	-4.17% (inactive)	
OCc1cccc(Oc2ccccc2)c1		inactive
CC(C)(C)c1cc(CCC(=O)OCC(COC(=O)CCc2cc(C(C)(C)C)c(O)c(C(C)(C)C)c2)(COC(=O)CCc2cc(C(C)(C)C)c(O)c(C(C)(C)C)c2)COC(=O)CCc2cc(C(C)(C)C)c(O)c(C(C)(C)C)c2)cc(C(C)(C)C)c1O	0.382% [at 53 µM] (inactive)	
O=C(Cl)c1c(Cl)cccc1Cl	0.324% (inactive)	
C=C(C)C(=O)O		inactive
COCCOCCOCCO		inactive
CC(C)(C)C(=O)c1ccccc1	0.894% (inactive)	
CCc1ccccc1	-0.504% (inactive)	
CCCOC(=O)CC	1.31% (inactive)	
O=C(NCC1CN(c2ccc(N3CCOCC3=O)cc2)C(=O)O1)c1ccc(Cl)s1 (stereo not given)	1.02% [at 53 µM] (inactive)	

Structure (SMILES)	activity change, negative = inhibition	Potency
Nc1ccc(O)c([N+](=O)[O-])c1	-3.36% (inactive)	
C[C@]12CCC(=O)C=C1C=C[C@@H]1[C@@H]2CC[C@@]2(C)[C@H]1CC[C@@]21CCC(=O)O1	2.8% [at 53 µM] (inactive)	
C/C(C=O)=C\c1ccccc1	0.341% (inactive)	
CSc1ccc(/C=C2/C(C)=C(CC(=O)O)c3cc(F)ccc32)cc1	1.33% [at 53 µM] (inactive)	
COCC(C)O (stereo not given)		inactive
COc1ccc2c(c1)c(CC(=O)O)c(C)n2C(=O)c1ccc(Cl)cc1		inactive
Cc1cccc(C)c1NC(=O)CC12CCCN1CCC2	-0.505% [at 53 µM] (inactive)	
O=C(O)O	-6.48% [at 10.5 µM] (inactive)	
CC(C)Cc1nccs1	0% (inactive)	
CC(Oc1cc(Cl)ccc1Cl)C(=O)O (stereo not given)	-0.92% (inactive)	
CN1C(=O)c2ccccc2C1=O	-1.51% (inactive)	
CC(C)CCCCCOC(=O)CCCCC(=O)OCCCCCC(C)C	0% (inactive)	
CC(C)C(=O)c1c(C(C)C)nn2ccccc12	0.168% [at 53 µM] (inactive)	
CN(C)Cc1cc(C(C)(C)C)c(O)c(C(C)(C)C)c1	0.229% (inactive)	
CC(C(=O)O)c1ccc(-c2ccccc2)c(F)c1 (stereo not given)	0.306% (inactive)	
CCCOC(=O)c1cc(O)c(O)c(O)c1		inactive
CCC(C)OC(=O)N1CCCCC1CCO (stereo not given)	-1.74% (inactive)	
O=c1[nH]c(=O)n([C@H]2C[C@H](O)[C@@H](CO)O2)cc1C(F)(F)F	-1.63% [at 53 µM] (inactive)	
CC(=O)OCC=C(C)C	0.691% [at 53 µM] (inactive)	
CCCCN(CCC(=O)OCC)C(C)=O	0.688% (inactive)	
